Test results published in the supplement of paper PMC10849652.
Targets with a hit are over-represented here; the source holds about 8,800 in all. About 0.5% of all pairs of compound and target were hits.

Experiments:
Assay in all cases: log2 fold change, soluble protein after heating vs DMSO (PISA); higher = thermal stabilisation; K562 lysate, 10 uM; active = over 0.2 and 3.5 SD of the protein, either way, in both replicates (recomputed)
[1] = compound: C1=CC=C(C=C1)[C@H](COC2=CC3=C(C=C2)NC(=O)N3)NC(=O)C4=CC=CN(C4=O)CC5=CC(=C(C=C5)F)F
Procedure, shortened: (§1)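 Pellets of K562 cells were dounce-homogenised in PBS pH 7.4 with 1 mM MgCl2, and the crude extract was held at 1 mg/mL protein for a 30 min treatment with 10 μM compound. Aliquots were heated for 3 min over 48°C-58°C and pooled before NP-40 was added to 0.5% at 4°C. The supernatant from 21,000xg for 90 min was quantified by TMTpro 16plex LC-MS/MS with channel sums equalised. Values are reported from duplicates as log-two fold change in thermal stability relative to solvent controls.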

[2] = compound: CC1=C(SC2=C1C(=N[C@H](C3=NN=C(N32)C)CC(=O)N)C4=CC=C(C=C4)Cl)C
Procedure, shortened: as §1

[3] = compound: CC1=C2C(=CC=C1)N=C(N(C2=O)C3=CC=CC=C3C)CN4C=NC5=C(N=CN=C54)N
Procedure, shortened: as §1

[4] = compound: Cc1sc2c(c1C)C(c1ccc(Cl)cc1)=N[C@@H](CC(=O)OC(C)(C)C)c1nnc(C)n1-2
Procedure, shortened: as §1

[5] = compound: c1ccc([C@@H]2C[C@H]2NC2CCNCC2)cc1
Procedure, shortened: as §1

Measured: log2 fold change

MT-CYB (UniProt P00156)
Sequence of UniProt P00156 (P00156 whole entry, looked up): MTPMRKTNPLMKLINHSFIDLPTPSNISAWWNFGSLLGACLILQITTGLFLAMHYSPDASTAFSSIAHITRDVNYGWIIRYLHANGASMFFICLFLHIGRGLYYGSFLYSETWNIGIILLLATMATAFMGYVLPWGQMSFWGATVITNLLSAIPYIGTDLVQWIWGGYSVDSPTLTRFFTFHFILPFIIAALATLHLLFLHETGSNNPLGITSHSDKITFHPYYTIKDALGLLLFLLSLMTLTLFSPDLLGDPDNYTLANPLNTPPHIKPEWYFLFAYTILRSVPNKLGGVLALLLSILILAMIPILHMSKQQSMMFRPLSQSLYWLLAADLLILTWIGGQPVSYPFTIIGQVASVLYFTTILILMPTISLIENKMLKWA
inactive: [1] 0.062 | [2] -0.091 | [3] -0.052 | [4] -0.132 | [5] -0.468

NOA1 (UniProt Q8NC60)
inactive: [1] -0.087 | [2] 0.099 | [3] 0.023 | [4] -0.014 | [5] -0.07

NPLOC4 isoform 2 (UniProt Q8TAT6)
Sequence of UniProt Q8TAT6 (Q8TAT6 whole entry, looked up): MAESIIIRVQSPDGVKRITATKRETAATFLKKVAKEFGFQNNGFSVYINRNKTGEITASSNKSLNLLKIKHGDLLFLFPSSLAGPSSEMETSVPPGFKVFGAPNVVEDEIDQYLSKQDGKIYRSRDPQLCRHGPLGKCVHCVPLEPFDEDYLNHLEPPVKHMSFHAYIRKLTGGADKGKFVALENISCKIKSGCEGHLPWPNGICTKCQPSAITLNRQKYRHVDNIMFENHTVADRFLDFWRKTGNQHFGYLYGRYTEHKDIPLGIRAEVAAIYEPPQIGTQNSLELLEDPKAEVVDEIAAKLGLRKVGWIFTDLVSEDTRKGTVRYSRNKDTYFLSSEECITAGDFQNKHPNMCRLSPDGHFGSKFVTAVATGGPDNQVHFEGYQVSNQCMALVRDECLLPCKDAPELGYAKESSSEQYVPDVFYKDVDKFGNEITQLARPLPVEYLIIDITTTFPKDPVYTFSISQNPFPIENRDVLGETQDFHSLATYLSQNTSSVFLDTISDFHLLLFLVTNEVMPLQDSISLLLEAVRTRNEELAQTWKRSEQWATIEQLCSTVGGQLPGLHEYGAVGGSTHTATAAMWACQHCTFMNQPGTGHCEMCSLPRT
inactive: [1] 0.035 | [2] 0.017 | [3] 0.025 | [4] -0.012 | [5] -0.064

NCK1 (UniProt P16333)
inactive: [1] 0.018 | [2] 0 | [3] 0.022 | [4] 0.003 | [5] 0.049

NPM3 (UniProt O75607)
inactive: [1] 0.172 | [2] -0.045 | [3] -0.009 | [4] -0.03 | [5] -0.157

NCAPD3 (UniProt P42695)
inactive: [1] 0.028 | [2] -0.007 | [3] 0.046 | [4] -0.005 | [5] 0.016

NBEAL2 (UniProt Q6ZNJ1)
inactive: [1] -0.047 | [2] 0.055 | [3] 0.015 | [4] -0.029 | [5] 0.044

NARF (UniProt Q9UHQ1)
inactive: [1] -0.023 | [2] -0.005 | [3] 0.017 | [4] -0.019 | [5] 0

MVB12A (UniProt Q96EY5)
inactive: [1] 0.006 | [2] 0.032 | [3] 0.017 | [4] 0.032 | [5] 0.059

NOSTRIN (UniProt Q8IVI9)
Sequence of UniProt Q8IVI9 (Q8IVI9 whole entry, looked up): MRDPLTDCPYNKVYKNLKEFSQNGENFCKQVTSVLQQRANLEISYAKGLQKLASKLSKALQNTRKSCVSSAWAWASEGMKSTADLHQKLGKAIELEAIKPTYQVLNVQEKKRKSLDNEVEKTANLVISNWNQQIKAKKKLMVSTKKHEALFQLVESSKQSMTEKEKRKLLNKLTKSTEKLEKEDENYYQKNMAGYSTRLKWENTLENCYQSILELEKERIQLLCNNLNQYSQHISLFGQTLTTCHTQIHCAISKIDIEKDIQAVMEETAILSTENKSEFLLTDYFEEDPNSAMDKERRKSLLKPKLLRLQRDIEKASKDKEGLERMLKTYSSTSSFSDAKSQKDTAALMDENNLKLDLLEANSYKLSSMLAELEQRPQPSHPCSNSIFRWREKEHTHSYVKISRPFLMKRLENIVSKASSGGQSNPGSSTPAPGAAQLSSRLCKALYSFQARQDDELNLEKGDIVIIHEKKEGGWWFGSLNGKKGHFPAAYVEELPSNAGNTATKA
inactive: [1] -0.061 | [2] 0.039 | [3] 0.017 | [4] -0.092 | [5] 0.017

MSI2 (UniProt Q96DH6)
inactive: [1] -0.007 | [2] -0.007 | [3] -0.001 | [4] 0.048 | [5] 0.071

NFKBIB (UniProt Q15653)
inactive: [1] 0.068 | [2] 0 | [3] 0.014 | [4] 0.055 | [5] -0.185

NELFA (UniProt Q9H3P2)
Sequence of UniProt Q9H3P2 (Q9H3P2 whole entry, looked up): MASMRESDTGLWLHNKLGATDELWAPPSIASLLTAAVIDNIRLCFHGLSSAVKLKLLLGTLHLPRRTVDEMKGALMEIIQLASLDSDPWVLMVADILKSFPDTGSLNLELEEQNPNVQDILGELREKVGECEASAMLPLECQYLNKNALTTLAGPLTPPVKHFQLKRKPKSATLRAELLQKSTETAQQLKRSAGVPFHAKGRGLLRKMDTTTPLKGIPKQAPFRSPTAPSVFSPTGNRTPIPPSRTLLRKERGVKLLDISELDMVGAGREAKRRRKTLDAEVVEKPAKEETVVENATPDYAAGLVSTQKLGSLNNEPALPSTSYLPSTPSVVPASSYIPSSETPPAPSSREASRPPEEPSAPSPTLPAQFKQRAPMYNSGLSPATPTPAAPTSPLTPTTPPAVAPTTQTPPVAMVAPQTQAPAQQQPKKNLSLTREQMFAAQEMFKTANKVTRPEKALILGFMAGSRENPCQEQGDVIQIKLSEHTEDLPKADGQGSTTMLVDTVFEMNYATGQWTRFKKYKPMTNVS
inactive: [1] -0.055 | [2] 0.033 | [3] -0.022 | [4] -0.037 | [5] 0.054

NUCB2 (UniProt P80303)
inactive: [1] 0.041 | [2] -0.005 | [3] -0.011 | [4] -0.021 | [5] 0.079

NOB1 (UniProt Q9ULX3)
Sequence of UniProt Q9ULX3 (Q9ULX3 whole entry, looked up): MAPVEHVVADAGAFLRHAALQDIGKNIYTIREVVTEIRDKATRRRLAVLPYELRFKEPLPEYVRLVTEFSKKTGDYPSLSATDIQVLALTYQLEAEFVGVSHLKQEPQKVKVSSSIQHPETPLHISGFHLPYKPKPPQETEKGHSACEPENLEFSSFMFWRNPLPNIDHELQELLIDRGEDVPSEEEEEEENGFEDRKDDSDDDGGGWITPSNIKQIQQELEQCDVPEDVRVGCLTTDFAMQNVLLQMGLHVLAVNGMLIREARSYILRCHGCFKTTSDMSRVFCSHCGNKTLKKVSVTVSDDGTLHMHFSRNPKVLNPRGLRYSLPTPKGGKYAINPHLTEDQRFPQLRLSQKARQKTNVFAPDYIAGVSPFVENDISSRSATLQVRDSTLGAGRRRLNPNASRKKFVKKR
inactive: [1] 0.004 | [2] -0.051 | [3] 0.038 | [4] -0.021 | [5] 0.13

NIT2 (UniProt Q9NQR4)
inactive: [1] -0.033 | [2] 0.017 | [3] 0.027 | [4] -0.007 | [5] 0.058

NSL1 (UniProt Q96IY1)
inactive: [1] 0.028 | [2] 0.012 | [3] -0.001 | [4] 0.053 | [5] -0.014

ORC2 (UniProt Q13416)
inactive: [1] -0.052 | [2] -0.011 | [3] -0.012 | [4] 0.025 | [5] 0.044

NMT1 (UniProt P30419)
inactive: [1] 0.004 | [2] 0.002 | [3] -0.002 | [4] 0.011 | [5] 0.004

NCAPH2 (UniProt Q6IBW4)
inactive: [1] 0.027 | [2] -0.001 | [3] 0.035 | [4] -0.005 | [5] 0.024

MSH6 (UniProt P52701)
inactive: [1] -0.021 | [2] 0.01 | [3] 0.034 | [4] 0.006 | [5] 0.014

NR3C1 isoform 3 (UniProt P04150)
inactive: [2] 0.034 | [3] -0.001 | [4] -0.035 | [5] 0.084
active: [1] 0.292

NUP133 (UniProt Q8WUM0)
inactive: [1] 0.05 | [2] 0.046 | [3] 0.014 | [4] 0.025 | [5] -0.052

OSBPL3 isoform 2 (UniProt Q9H4L5)
Sequence of UniProt Q9H4L5 (Q9H4L5 whole entry, looked up): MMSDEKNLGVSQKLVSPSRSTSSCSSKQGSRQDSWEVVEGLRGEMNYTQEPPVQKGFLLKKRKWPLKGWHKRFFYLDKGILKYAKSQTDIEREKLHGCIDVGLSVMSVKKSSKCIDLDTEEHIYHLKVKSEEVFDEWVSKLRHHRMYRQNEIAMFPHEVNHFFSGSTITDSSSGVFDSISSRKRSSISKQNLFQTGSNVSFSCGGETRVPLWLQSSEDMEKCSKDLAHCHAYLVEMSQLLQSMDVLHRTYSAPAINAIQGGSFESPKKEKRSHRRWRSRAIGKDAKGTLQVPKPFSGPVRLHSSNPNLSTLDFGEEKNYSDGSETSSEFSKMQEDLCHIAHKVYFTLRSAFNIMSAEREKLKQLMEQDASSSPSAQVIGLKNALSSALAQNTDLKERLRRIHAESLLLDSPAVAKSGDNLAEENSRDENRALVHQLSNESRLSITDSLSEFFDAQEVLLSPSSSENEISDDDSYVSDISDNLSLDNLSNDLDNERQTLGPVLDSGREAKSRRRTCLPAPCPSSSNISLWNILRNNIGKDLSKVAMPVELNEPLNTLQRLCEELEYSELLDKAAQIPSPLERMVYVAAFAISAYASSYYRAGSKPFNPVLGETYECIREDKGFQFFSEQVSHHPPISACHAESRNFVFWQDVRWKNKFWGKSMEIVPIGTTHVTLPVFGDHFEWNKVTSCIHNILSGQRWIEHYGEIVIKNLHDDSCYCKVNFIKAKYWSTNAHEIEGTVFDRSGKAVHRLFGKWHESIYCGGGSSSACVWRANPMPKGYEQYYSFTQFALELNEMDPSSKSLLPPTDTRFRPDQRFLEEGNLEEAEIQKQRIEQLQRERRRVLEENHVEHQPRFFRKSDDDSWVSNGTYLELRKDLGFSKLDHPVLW
inactive: [1] -0.02 | [2] -0.018 | [3] 0.043 | [4] -0.017 | [5] 0.004

OLA1 (UniProt Q9NTK5)
inactive: [1] -0.001 | [2] 0.04 | [3] 0 | [4] 0.011 | [5] 0.022

NONO (UniProt Q15233)
inactive: [1] -0.047 | [2] 0.02 | [3] 0.015 | [4] 0.026 | [5] 0.074

PANK4 (UniProt Q9NVE7)
Sequence of UniProt Q9NVE7 (Q9NVE7 whole entry, looked up): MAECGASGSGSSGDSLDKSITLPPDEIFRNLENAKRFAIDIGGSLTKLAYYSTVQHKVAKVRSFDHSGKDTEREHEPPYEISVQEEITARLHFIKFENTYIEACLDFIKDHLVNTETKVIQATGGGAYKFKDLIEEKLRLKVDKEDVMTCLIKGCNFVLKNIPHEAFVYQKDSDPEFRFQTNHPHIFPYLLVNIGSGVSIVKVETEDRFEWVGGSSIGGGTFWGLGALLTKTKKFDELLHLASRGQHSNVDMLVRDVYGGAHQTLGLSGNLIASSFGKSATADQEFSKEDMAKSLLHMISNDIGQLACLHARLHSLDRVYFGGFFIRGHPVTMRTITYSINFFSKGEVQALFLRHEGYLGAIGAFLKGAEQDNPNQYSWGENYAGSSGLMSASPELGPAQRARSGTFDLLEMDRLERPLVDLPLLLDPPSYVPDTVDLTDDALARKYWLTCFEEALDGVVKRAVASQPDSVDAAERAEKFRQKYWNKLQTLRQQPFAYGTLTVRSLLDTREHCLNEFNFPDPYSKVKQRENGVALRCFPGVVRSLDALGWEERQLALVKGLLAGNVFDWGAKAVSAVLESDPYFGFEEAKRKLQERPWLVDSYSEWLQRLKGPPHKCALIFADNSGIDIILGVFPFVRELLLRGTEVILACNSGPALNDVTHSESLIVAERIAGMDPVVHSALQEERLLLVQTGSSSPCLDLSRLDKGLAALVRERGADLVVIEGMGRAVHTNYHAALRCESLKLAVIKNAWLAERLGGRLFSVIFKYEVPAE
inactive: [1] -0.009 | [2] -0.025 | [3] 0.026 | [4] 0.003 | [5] -0.013

OSBP2 (UniProt Q969R2)
inactive: [1] 0.021 | [2] 0.046 | [3] 0.019 | [4] -0.095 | [5] -0.439

NDUFS1 isoform 2 (UniProt P28331)
inactive: [1] 0.009 | [2] -0.003 | [3] 0.022 | [4] 0.013 | [5] 0.035

NAT1 (UniProt P18440)
inactive: [1] 0.049 | [2] -0.021 | [3] 0.012 | [4] 0.015 | [5] 0.011

MYH11 isoform 2 (UniProt P35749)
inactive: [1] 0.037 | [2] -0.021 | [3] 0.004 | [4] -0.065 | [5] 0.025

NADK2 (UniProt Q4G0N4)
inactive: [1] 0.057 | [2] 0.007 | [3] -0.006 | [4] 0.045 | [5] -0.012

MYCBP (UniProt Q99417)
inactive: [1] 0.043 | [2] -0.087 | [3] -0.013 | [4] -0.022 | [5] -0.27

NUDT4 (UniProt Q9NZJ9)
Sequence of UniProt Q9NZJ9 (Q9NZJ9 whole entry, looked up): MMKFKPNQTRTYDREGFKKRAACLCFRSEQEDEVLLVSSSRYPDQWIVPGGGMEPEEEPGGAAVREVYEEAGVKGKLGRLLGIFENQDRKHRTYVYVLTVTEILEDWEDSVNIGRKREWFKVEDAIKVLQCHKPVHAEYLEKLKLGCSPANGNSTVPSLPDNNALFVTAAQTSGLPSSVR
inactive: [1] 0.037 | [2] -0.025 | [3] 0.004 | [4] 0.075 | [5] 0.242

NFATC2 (UniProt Q13469)
inactive: [1] 0.027 | [2] 0.073 | [3] 0.064 | [4] 0.031 | [5] -0.1

NT5DC2 isoform 2 (UniProt Q9H857)
inactive: [1] 0.021 | [2] -0.026 | [3] 0.009 | [4] 0.051 | [5] -0.022

ORC3 isoform 2 (UniProt Q9UBD5)
inactive: [1] 0.005 | [2] -0.031 | [3] 0.014 | [4] 0.021 | [5] 0.047

MTMR6 (UniProt Q9Y217)
Sequence of UniProt Q9Y217 (Q9Y217 whole entry, looked up): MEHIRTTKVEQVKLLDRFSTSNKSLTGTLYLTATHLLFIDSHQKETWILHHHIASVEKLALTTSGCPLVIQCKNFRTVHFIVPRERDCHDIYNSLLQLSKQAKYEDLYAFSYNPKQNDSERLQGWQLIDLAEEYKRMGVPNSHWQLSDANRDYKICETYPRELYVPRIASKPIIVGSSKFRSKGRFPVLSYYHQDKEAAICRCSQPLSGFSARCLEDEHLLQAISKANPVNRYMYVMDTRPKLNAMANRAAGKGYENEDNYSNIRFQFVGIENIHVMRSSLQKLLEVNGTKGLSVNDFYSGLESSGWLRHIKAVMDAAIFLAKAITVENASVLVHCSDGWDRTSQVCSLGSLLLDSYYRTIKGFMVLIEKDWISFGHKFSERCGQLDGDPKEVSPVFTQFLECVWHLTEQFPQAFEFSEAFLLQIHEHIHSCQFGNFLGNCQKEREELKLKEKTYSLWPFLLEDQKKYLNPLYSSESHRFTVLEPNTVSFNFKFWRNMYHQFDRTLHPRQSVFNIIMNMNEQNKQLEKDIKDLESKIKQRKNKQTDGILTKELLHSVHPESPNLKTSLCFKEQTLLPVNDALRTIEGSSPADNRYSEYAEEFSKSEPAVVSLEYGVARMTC
inactive: [1] 0.015 | [2] 0.01 | [3] 0.006 | [4] -0.065 | [5] 0.062

NFATC2IP (UniProt Q8NCF5)
inactive: [1] 0.012 | [2] -0.01 | [3] 0.009 | [4] 0.138 | [5] 0.049

NEDD8 (UniProt Q15843)
Sequence of UniProt Q15843 (Q15843 whole entry, looked up): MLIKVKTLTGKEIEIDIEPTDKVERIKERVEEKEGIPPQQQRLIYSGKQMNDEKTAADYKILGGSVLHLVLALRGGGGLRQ
inactive: [1] 0.051 | [2] -0.014 | [3] -0.047 | [4] 0.002 | [5] 0.085

NCAPG2 (UniProt Q86XI2)
inactive: [1] -0.074 | [2] -0.04 | [3] 0.019 | [4] 0.025 | [5] 0.001

NFAT5 isoform 5 (UniProt O94916)
inactive: [1] 0.12 | [2] -0.028 | [3] 0.009 | [4] -0.02 | [5] -0.007

NAA38 isoform 2 (UniProt Q9BRA0)
active: [5] -0.344
inactive: [1] -0.002 | [2] 0.02 | [3] 0.063 | [4] -0.005

NUDT4 isoform 2 (UniProt Q9NZJ9)
inactive: [1] 0.009 | [2] -0.011 | [3] 0.01 | [4] 0.067 | [5] -0.026

OAT (UniProt P04181)
inactive: [1] 0.029 | [2] 0.031 | [3] 0.038 | [4] 0.034 | [5] -0.018

NTMT1 (UniProt Q9BV86)
inactive: [1] -0.01 | [2] -0.036 | [3] -0.019 | [4] 0.02 | [5] 0.098

NAA30 (UniProt Q147X3)
inactive: [1] 0 | [2] 0.018 | [3] 0.033 | [4] 0.02 | [5] -0.013

NACC1 (UniProt Q96RE7)
inactive: [1] 0.013 | [2] -0.004 | [3] 0.027 | [4] 0.013 | [5] 0.033

PBK (UniProt Q96KB5)
inactive: [1] -0.002 | [2] 0.006 | [3] 0.006 | [4] 0.023 | [5] 0.029

NUP205 (UniProt Q92621)
inactive: [1] -0.042 | [2] -0.019 | [3] 0.045 | [4] 0.006 | [5] -0.001

OTC (UniProt P00480)
active: [5] -2.16
inactive: [1] -0.11 | [2] 0.131 | [3] -0.028 | [4] -0.38

NEK9 (UniProt Q8TD19)
inactive: [1] -0.002 | [2] 0.002 | [3] -0.033 | [4] 0.017 | [5] -0.032

NPTN (UniProt Q9Y639)
inactive: [1] 0.026 | [2] -0.045 | [3] -0.038 | [4] -0.018 | [5] -0.006
